Measured values: PubChem BioAssay (NCI)
About 79,000 compounds went through this panel and 15% of them were active in at least one assay; those are over-represented in the sample as a whole. Active and inactive are the calls of the source. Rule as the data show it: active = growth inhibition above about 70%; inactive = the rest.

Columns and labels:
[1] = NCI Yeast Anticancer Drug Screen. Data for the rad50 strain (AID 155);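 also: 0% = growth of vehicle-only cultures of the same strain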; conditions: S. cerevisiae rad50 strain growth inhibition; at 50.0 µM; active compounds read high
How it was run: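 Inhibition values express reduced yeast growth in compound-treated cultures relative to vehicle-treated controls.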

[2] = NCI Yeast Anticancer Drug Screen. Data for the mec2-1 strain (AID 157); conditions: S. cerevisiae mec2-1 strain, at 50.0 µM, active compounds read high
How it was run: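 Mutant yeast (mec2-1) grown with compound; growth inhibition relative to vehicle control reported.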

[3] = NCI Yeast Anticancer Drug Screen. Data for the sgs1 mgt1 strain (AID 161);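 also: 0% = growth of cultures given vehicle only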; conditions: S. cerevisiae sgs1 mgt1 strain, at 50.0 µM, active compounds read high
How it was run: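 Compounds are added to genetically altered yeast, and growth is compared with cultures given vehicle alone to give percent inhibition.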

[4] = NCI Yeast Anticancer Drug Screen. Data for the cln2 rad14 strain (AID 165);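 also: 0% = growth equal to vehicle treated cultures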; conditions: S. cerevisiae cln2 rad14 strain, at 50.0 µM, active compounds read high
How it was run: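 Readout is yeast growth inhibition versus vehicle-treated controls, using a strain with cln2 and rad14 alterations exposed to compound.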

[5] = NCI Yeast Anticancer Drug Screen. Data for the bub3 strain (AID 167); conditions: S. cerevisiae bub3 mutant strain, at 50.0 µM, active compounds read high
How it was run: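 Steps: expose the mutant yeast strain to compound; grow alongside vehicle-treated cultures; measure growth; express inhibition against the vehicle cultures.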

[6] = NCI Yeast Anticancer Drug Screen. Data for the mlh1 rad18 strain (AID 175); conditions: S. cerevisiae mlh1 rad18 strain growth inhibition; at 50.0 µM; active compounds read high
How it was run: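 Genetically defined yeast (DNA repair-deficient) exposed to compounds; growth inhibition determined relative to vehicle.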

Measured: growth inhibition

CN(C)C/C=C(/c1ccc(Br)cc1)c1cccnc1
inactive: [1] -5.75% | [2] -16% | [3] -3.7% | [4] -20.4% | [5] -12.6% | [6] 1.65%

CCc1cccc(CC)c1N=C(NC(=O)c1ccc(Br)cc1)SC
inactive: [1] -17.6% | [2] -16.5% | [3] -4.7% | [4] -6.75% | [5] -17.1% | [6] -5.65%

CCOC(OCC)N(C)C
inactive: [1] -14.9% | [2] -5.25% | [3] -3.05% | [4] -4.8% | [5] -5.5% | [6] -26.8%

Cc1ccc(NC(=O)OCC(F)(F)F)cc1NC(=O)OCC(F)(F)F
inactive: [1] 1.9% | [2] 29.3% | [3] 26.1% | [4] -0.9% | [5] 16.8% | [6] 1.95%

COC1(OC)C=NNc2nccn21
inactive: [1] 2.05% | [2] -2.5% | [3] 3.3% | [4] 19.6% | [5] -5.9% | [6] -5.3%

O=c1c2cc3ccccc3cc2c(=O)n2n1CC(O)C(Br)C2 (stereo not given)
inactive: [1] 64.7% | [2] 20.9% | [3] 36.5% | [4] -28.6% | [5] -3.2% | [6] 17.7%

CCOC(=O)c1c(-c2ccccc2)c(-c2ccccc2)cn1C
inactive: [1] 18.3% | [2] -7.45% | [3] 5.2% | [4] 25.9% | [5] 6.45% | [6] 24.3%

O=C1NC(=O)C(c2ccccc2)(c2ccsc2)N1 (stereo not given)
inactive: [1] 12.3% | [2] -4.3% | [3] 1.95% | [4] 10.6% | [5] 1% | [6] 13.6%

Cc1cccc(N=C(Nc2cccc(C)n2)Nc2cccc(C)n2)n1
inactive: [1] 31.3% | [2] 15.8% | [3] 35.6% | [4] 36.9% | [5] 25.9% | [6] 31.1%

Cc1cc(N(CCC#N)CCC#N)ccc1/C=C/C(=O)Nc1cccc(Cl)c1
inactive: [1] 8.95% | [2] 4.6% | [3] 3.55% | [4] 13.2% | [5] 27.4% | [6] 7.65%

CCOC(=O)CCCCCC(C(=O)OCC)c1nc2ccccc2[nH]c1=O (stereo not given)
inactive: [1] -14.4% | [2] 0.4% | [3] 10.9% | [4] -5.1% | [5] 11.1% | [6] 8.55%

Cn1cnnc1Sc1c([N+](=O)[O-])nc(-c2ccc([N+](=O)[O-])cc2)n1C
inactive: [1] -3.5% | [2] 3.15% | [3] 10.1% | [4] 35.1% | [5] 11.6% | [6] 8.95%

CCN(CC)CC(O)C=O (stereo not given)
inactive: [1] 10.6% | [2] -6.7% | [3] -3.85% | [4] 3.85% | [5] -9.5% | [6] 6.7%

Cc1[nH]c(=O)nc(N(CCO)/N=C/c2ccc(Cl)cc2)c1C(=O)Nc1ccc(Cl)cc1
inactive: [1] 6.7% | [2] 38.6% | [3] -18.1% | [4] 12.4% | [5] -13.3% | [6] -36%

O=C1Nc2ccccc2C2=C3CCCCC3=NNC12 (stereo not given)
inactive: [4] 68.2%
active: [1] 97.7% | [2] 93.8% | [3] 97.7% | [5] 97.5% | [6] 86%

Cc1ccccc1-c1nc2c([nH]1)c(=O)n(C)c(=O)n2C
inactive: [1] 32.8% | [2] -2.2% | [3] -10.2% | [4] -32.3% | [5] 0.25% | [6] 2.75%

COc1cc(OC)c(-c2oc3ccccc3c(=O)c2O)c(OC)c1
inactive: [1] -9.5% | [2] 12.7% | [3] 2.4% | [4] -13.2% | [5] 4.65% | [6] -5.45%

CN(CCC#N)c1ccc(/C=C(\C#N)c2ccc(Br)cc2)cc1
inactive: [1] 12.2% | [2] -23.8% | [3] 13.6% | [4] -12% | [5] -0.85% | [6] -18.9%

Nc1c(C(=O)Nc2ccc(S(N)(=O)=O)cc2)[n+]([O-])c2ccccc2[n+]1[O-]
inactive: [1] -7.9% | [2] -9.8% | [3] 0.5% | [4] 1% | [5] -9.95% | [6] -6.45%

Cc1nnc(N=Nc2c(O)[nH]c3ccccc23)[nH]c1=O
inactive: [1] 7.05% | [2] 1.2% | [3] -6.65% | [4] -0.2% | [5] 2.65% | [6] 16.1%
